Sampled rows, rich in hits. Any-hit rate of the full collection: about 2.6%.
PABP1 MLLE inh = blocks PAM2 peptide binding to the PABP1 MLLE domain | 360,000 compounds, 0.36% hits | GST-MLLE / FITC-PAM2 fluorescence polarization | P11940 | inhibition, % at 20 µM; in the data active = inhibition above about 35%, passing the limit was not always enough;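 also: plate controls were DMSO wells with GST-MLLE for no effect and wells lacking GST-MLLE protein for full effect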
Target sequence (P11940 whole entry, looked up, the tested form may be a part): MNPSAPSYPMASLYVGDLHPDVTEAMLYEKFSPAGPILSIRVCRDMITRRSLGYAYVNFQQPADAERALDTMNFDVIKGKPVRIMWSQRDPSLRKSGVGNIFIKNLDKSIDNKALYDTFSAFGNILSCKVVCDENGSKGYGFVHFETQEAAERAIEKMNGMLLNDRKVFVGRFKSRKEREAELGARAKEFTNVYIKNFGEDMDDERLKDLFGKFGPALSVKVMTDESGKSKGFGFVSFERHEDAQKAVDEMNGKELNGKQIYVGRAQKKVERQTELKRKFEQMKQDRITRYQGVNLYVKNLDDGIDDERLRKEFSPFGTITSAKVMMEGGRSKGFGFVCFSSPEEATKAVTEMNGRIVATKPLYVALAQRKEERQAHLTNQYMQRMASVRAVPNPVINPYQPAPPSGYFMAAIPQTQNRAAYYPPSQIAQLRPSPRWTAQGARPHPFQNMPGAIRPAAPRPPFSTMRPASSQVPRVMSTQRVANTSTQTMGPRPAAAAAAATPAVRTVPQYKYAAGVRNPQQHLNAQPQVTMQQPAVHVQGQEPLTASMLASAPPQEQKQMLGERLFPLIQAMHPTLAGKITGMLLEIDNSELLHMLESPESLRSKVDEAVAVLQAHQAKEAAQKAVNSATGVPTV
eIF4H FP inh = inhibitors of RNA binding by human eIF4H; Q15056; eIF4H fluorescence polarization binding assay; inhibition, % at 35 µM; 290,000 compounds, 0.94% hits; AID 2012;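 also: calls also rest on retests at 20 µM and on dose response follow-up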
A3G deaminase = inhibitors of human APOBEC3G DNA deaminase. 330,000 compounds, 0.28% hits. inhibition, % at 20 µM. Q9HC16. recombinant A3G, ssDNA deamination FAM/TAMRA fluorescence. AID 493012;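 active = inhibition of at least 40% at 20 µM, with no more than 30% in the related APOBEC3A deaminase screen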;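 also: plate controls were DMSO wells with A3G for no effect and wells lacking A3G enzyme for full effect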
PHOSPHO1 inh = inhibitors of human PHOSPHO1 phosphatase; Q8TCT1; inhibition, % at 13.3 µM; 290,000 compounds, 1.1% hits; recombinant PHOSPHO1, absorbance phosphatase assay; in the data active = inhibition above about 60%
APOBEC3A inh = human APOBEC3A DNA deaminase inhibition. 330,000 compounds, 0.41% hits. recombinant A3A, FAM/TAMRA ssDNA deamination fluorescence. AID 493011. P31941. inhibition, % at 20 µM;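 active = at least 40% inhibition at 20 µM here, with at most 30% in a related deaminase screen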;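 also: plate controls were A3A with DMSO for no effect and wells lacking A3A enzyme for full effect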
PABP polyA inh = blocks human PABP binding to poly(A) RNA; fluorescence polarization; P11940; calls only at 35 µM; 290,000 compounds, 1% hits;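 also: calls also rest on retests at 20 µM and on dose response follow-up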
* hit, by the source's call; i = inactive; ? = inconclusive; . = no result given; + = active, no number. Unless noted, no rule for the calls is given here.

SMILES	PABP1 MLLE inh	eIF4H FP inh	A3G deaminase	PHOSPHO1 inh	APOBEC3A inh	PABP polyA inh
O=C(c1cccc(Oc2ccc([N+](=O)[O-])cc2)c1)N1CCOCC1	-2.2	2.6	-4.2	62.6*	-1.0	i
CCOCCCn1c(=N)c(S(=O)(=O)c2ccc(C)cc2)cc2c(=O)n3cc(C)ccc3nc21	40.4*	?	-5.3	0.0	0.3	i
CCOc1ccc(S(=O)(=O)NC2CCCCCC2)cc1	-9.2	-6.0	-7.8	-19.7	-5.5	i
COc1cccc(CN(C(=O)c2ccco2)C2CCS(=O)(=O)C2)c1 (centres undefined)	5.2	-1.9	-7.5	52.9	-8.2	i
Cc1nn(CC(=O)N(CC(C)C)C2CCS(=O)(=O)C2)c(C)c1[N+](=O)[O-] (centres undefined)	-7.5	.	-6.1	.	-0.8	.
Cc1ccc2cc(CN(CCN3CCOCC3)Cc3nnnn3Cc3ccco3)c(=O)[nH]c2c1C	-17.4	85.8*	.	4.6	.	+
O=C(O)c1ccccc1/C=N/NC(=O)c1cc(-c2ccco2)nc2ccccc12	-24.7	81.9*	75.8	35.7	76.5	+
CCN1CCN(c2ccc(S(=O)(=O)N3CCCCC3)cc2NC(=O)C(C)Oc2ccc(F)cc2)CC1 (centres undefined)	-114.1	.	33.0	.	77.8	.
CCCCN1CC(N2CCN(Cc3ccccc3)CC2)CS1(=O)=O (centres undefined)	1.6	.	.	.	.	.
COc1ccc(NC(=O)c2noc3c2CCC3)cc1	2.8	106.6*	16.2	-1.4	32.4	+
Nc1c(-c2ccccc2)sc2ccc3ccccc3[n+]12	38.9*	-18.2	1.6	-36.2	-4.1	i
O=C(NC1CCCCC1)C(c1ccccc1)N(Cc1cccnc1)C(=O)c1csnn1 (centres undefined)	4.0	-0.5	-1.7	12.1	-1.4	i
O=P(NC1CCCCC1)(c1ccccc1)c1ccccc1	-11.2	.	.	.	.	.
CCCCN(C(=O)c1ccc(N2C(=O)c3ccccc3C2=O)cc1)c1c(N)n(CC(C)C)c(=O)[nH]c1=O	0.0	.	-5.1	.	-2.9	.
CC(O)CNc1cnccn1 (centres undefined)	10.3	62.8*	-6.9	8.5	-5.3	+
CCC1(c2ccc(F)cc2)NC(=O)N(CC(=O)N2CCN(C(=O)c3cccs3)CC2)C1=O (centres undefined)	-13.0	.	-8.6	.	1.0	.
CCc1ccc(OCC(=O)NC(NC(=S)Nc2ccccc2OC)C(Cl)(Cl)Cl)cc1 (centres undefined)	23.1	77.5*	1.2	6.0	4.6	+
CC(=O)NC(c1cccc(F)c1)c1nc(-c2ccc3ccccc3c2)cs1 (centres undefined)	-8.6	.	.	.	.	.
Cn1c(CC(=O)Nc2ccc(Cl)c(Cl)c2)nnc1SCC(=O)N1CCN(c2ccccc2)CC1	-82.8	8.4	-5.6	32.9	-4.3	i
Cc1ccc(C2=NS(=O)(=O)N(C)C(C(=O)NCc3ccc(F)cc3)=C2)cc1	-9.4	6.1	-2.1	17.6	-1.5	i
COc1ccc(NC(=S)N2CCN(S(=O)(=O)c3ccc(F)cc3)CC2)cc1	-112.8	4.3	-5.7	65.8*	-2.7	i
Cc1cccc(C)c1NC(=O)COC(=O)/C=C/c1ccc(S(=O)(=O)N2CCOCC2)cc1	4.4	.	-6.9	.	-2.1	.
c1cc(C2OCCN2CC2COC3(CCCC3)O2)ccn1 (centres undefined)	1.5	1.9	-4.6	-29.9	-1.7	i
O=[N+]([O-])c1ccc(SCc2ccco2)cc1N1CCOCC1	1.2	-3.0	-3.7	20.0	-0.4	i
Cc1ccc(S(=O)(=O)N[C@H](C(=O)N2CCC(C(=O)N[C@H](C(=O)O)c3ccccc3)CC2)C(C)C)cc1	4.8	-14.6	-6.3	28.6	-1.2	i
SMILES	PABP1 MLLE inh	eIF4H FP inh	A3G deaminase	PHOSPHO1 inh	APOBEC3A inh	PABP polyA inh
CCc1noc(C)c1C(=O)Nc1ccc(-c2nnc3n2CCCCC3)cc1	-2.2	.	-5.2	.	6.0	.
NS(=O)(=O)c1ccc(N=Nc2ccc(=O)[nH]c2O)cc1	-4.7	90.2*	.	16.6	.	+
O=C(O)c1ccc2c(c1)NC(=O)C(N1CCCC1)S2 (centres undefined)	54.8*	49.3	-2.2	18.2	4.4	i
CCOc1ccc(S(=O)(=O)c2c(C(=O)c3ccccc3)cnc3cc4c(cc23)OCCO4)cc1	9.5	-5.4	-6.7	6.1	-3.7	i
O=C(Nc1ccc(-c2nc3ccccc3o2)c(O)c1)c1cc(-n2cnnc2)ccc1Cl	-36.8	-9.7	-3.2	5.0	0.5	i
CCn1nc(C)cc1-c1n[nH]c(=S)n1N	-40.8	-6.2	0.9	101.6*	-19.6	i
Cn1c(=S)[nH]c2cccnc21	-100.9	-3.1	-3.7	24.7	1.0	i
CCC(C)(C)n1nnnc1CN(Cc1ccco1)Cc1cc2cc3c(cc2[nH]c1=O)OCO3	39.8*	-2.9	-8.5	14.5	-5.9	i
C=CCNc1nc(NCc2cccc(OC)c2)c2sc(-c3ccccc3)cc2n1	-2.9	.	.	.	.	.
COC(=O)c1ccc(-n2cc(-c3ccc(OC)cc3)[nH]c2=S)cc1	-25.6	12.0	.	-2.7	.	i
CCOc1cccc(=O)c2c(C)oc(C)c12	43.8*	-0.6	6.5	4.1	4.5	i
CCN1C(=O)c2ccccc2Sc2ccc(C(=O)O)cc21	-8.0	7.5	-3.7	31.3	-3.6	i
C/C(=N\NC(=S)NCCc1ccccc1)c1ccc(Cl)cc1Cl	22.4	-8.8	-3.6	12.0	-2.8	i
CC1(c2ccc3c(c2)OCCO3)NC(=O)N(CC(=O)c2ccc[nH]2)C1=O (centres undefined)	-6.8	.	3.8	.	3.3	.
CC(/C=N\NC(=O)CN1CCN(Cc2ccccc2)CC1)=C\c1ccco1	11.5	?	4.2	-14.7	2.8	+
C=CCn1c(C)cc(C(=O)CSc2n[nH]c(N)n2)c1C	-28.8	0.4	-9.6	62.0*	-6.4	i
CCOC(=O)CSc1nnc(Cc2ccccc2)n1-c1cccc(Cl)c1	-16.2	-9.4	-5.4	23.4	-5.3	i
O=C(O)COc1ccccc1/C=N/NC(=O)Cc1ccccc1	1.4	3.9	-7.7	24.7	-10.5	i
O=C(COC(=O)CC1CC2CCC1C2)NCc1ccccc1 (centres undefined)	-2.6	.	-3.3	.	-2.8	.
COc1ccc(C2(c3ccc(OC)cc3)NC(=O)NC2=O)cc1	2.5	-2.8	-8.7	13.0	-3.1	i
COC(=O)/C=c1/s/c(=C(/C#N)C(=O)NCc2ccccc2)n(-c2ccccc2)c1=O	-39.7	110.9*	-3.8	15.2	-2.2	+
O=C(O)CCC(=O)Nc1ccc2c(c1)Cc1cc(NC(=O)CCC(=O)O)ccc1-2	7.3	58.6*	-7.3	.	-1.6	i
Cc1cc(C(=O)O)ccc1-n1c(C)ccc1C	.	.	95.2	.	99.6	.
CCN1CCc2c(sc(N)c2C#N)C1	11.7	115.6	15.6	16.6	7.1	i

Screens (PubChem BioAssay)
